For 31 compounds, Potency results are on record in PubChem BioAssay (NCATS).

Inconclusive results are not listed. Entries that show only a call come without a potency. Calls of active or inactive are those of the source. Calls come from the whole dose curve; as a rule, active = well fitted cell-killing curve with a large enough effect; inconclusive = small, poorly fitted or top-dose-only effect, or effect the other way; inactive = no such curve, though single readings can be large or run the other way.

The first test is described as follows: Quantitative High-Throughput drug screen in 47 multiple myeloma cell lines against the NCATS MIPE library collection: RPMI8226_ATCC cell viability assay (AID 1919871). Note: nearly all actives have a fitted effect of over 30% in size. The conditions noted are these: RPMI8226 myeloma viability, CellTiter-Glo ATP luminescence, 48 h; series mostly up to 45.8 µM. In a few lines: (§1)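 Myeloma cells (500/well) treated with MIPE 4.0 compounds for 48 h at 37 °C, 5% CO2. Viability read as ATP via CellTiter-Glo luminescence after 5 min at RT; DMSO-only wells = 100%, media-only = 0% viability.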
For orientation: ATP-based viability assays read luminescence as a measure of living cells.
On to `NC(=O)OCC(COC(N)=O)c1ccccc1`, for which the Potency result is “inactive”.
For the compound `COc1ccc(C2CNC(=O)C2)cc1OC1CCCC1` (stereo not given), the Potency entry was “inactive”.
`CC(C)(Oc1ccc(C2CC2(Cl)Cl)cc1)C(=O)O` (stereo not given): the Potency entry is “inactive”.
Turning to `COc1ccc2[nH]cc(CCNC(C)=O)c2c1`, the Potency result was “inactive”.
On to `CC(=O)OCC(CCn1cnc2cnc(N)nc21)COC(C)=O`, for which the Potency entry was “inactive”.
Regarding `O=C1N(c2ccccc2)c2ccccc2C1(Cc1ccncc1)Cc1ccncc1`, the Potency result was “inactive”.

Another test in a line: Quantitative High-Throughput drug screen in 47 multiple myeloma cell lines against the NCATS MIPE library collection: OPM2_DSMZ cell viability assay (AID 1919872). Note: nearly all actives have a fitted effect of over 30% in size. Note: potency is the fitted concentration of half-maximal effect. The conditions noted are these: OPM2 myeloma viability, CellTiter-Glo ATP luminescence, 48 h; series mostly up to 45.8 µM. The method, boiled down: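 Viability readout: CellTiter-Glo luminescence following 5 min room-temperature incubation with reagent. Prior exposure: 48 h, 37C, humidified 5% CO2, 500 cells per well.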
Take `O=C(Nc1ccc([N+](=O)[O-])cc1Cl)c1cc(Cl)ccc1O`: the Potency was 1.32 µM (active).
Still for that read-out and setting: the entry for `O=C(c1ccc(F)cc1)C1CCN(CCn2c(=O)[nH]c3ccccc3c2=O)CC1` is “inactive”; for `NCCS(=O)(=O)O` it is “inactive”.
For `Nc1ccn([C@H]2CC[C@@H](CO)O2)c(=O)n1`, the Potency entry is “inactive”.
As for `CC1COc2c(N3CCN(C)CC3)c(F)cc3c(=O)c(C(=O)O)cn1c23` (stereo not given), the Potency result was “inactive”.
On the same count and under the same terms, the same measure for `CN(C)C(=N)N=C(N)N`: “inactive”; for `CC1(CN2CCC(n3c(=O)[nH]c4ccccc43)CC2)OCc2ccccc2-n2cccc21` (stereo not given): “inactive”.
With `NC(=O)OCC(COC(N)=O)c1ccccc1`, the Potency entry was “inactive”.
The same measure, in the same setting: the entry for `CC(=O)OCC(CCn1cnc2cnc(N)nc21)COC(C)=O` is “inactive”; for `O=C1N(c2ccccc2)c2ccccc2C1(Cc1ccncc1)Cc1ccncc1` it is “inactive”.

A further test in a line: Quantitative High-Throughput drug screen in 47 multiple myeloma cell lines against the NCATS MIPE library collection: KMS11_JCRBsus cell viability assay (AID 1919873). Note: nearly all actives have a fitted effect of over 50% in size. Note: potency is the fitted concentration of half-maximal effect. Conditions: KMS11 myeloma viability, CellTiter-Glo ATP luminescence, 48 h; series mostly up to 45.8 µM. The method, boiled down:
as §1
In the case of `Cc1cc(C(C)(C)C)cc(C)c1CC1=NCCN1`, the Potency entry was “inactive”.
Take `CCC1(C)CC(=O)NC1=O` (stereo not given): the Potency result is “inactive”.
Same read-out and setting: the same measure for `O=C(Nc1ccc([N+](=O)[O-])cc1Cl)c1cc(Cl)ccc1O`: 0.526 µM (active); for `NCCS(=O)(=O)O`: “inactive”.
As for `Nc1ccn([C@H]2CC[C@@H](CO)O2)c(=O)n1`, the Potency result is “inactive”.
Still for that read-out and setting: the same measure for `CN(CCOc1ccc(NS(C)(=O)=O)cc1)CCc1ccc(NS(C)(=O)=O)cc1`: “inactive”; for `CC(COc1ccccc1)N(CCCl)Cc1ccccc1` (stereo not given): “inactive”.
For the compound `Cn1c(=O)c2[nH]cnc2n(C)c1=O`, the Potency result was “inactive”.
On the same count and under the same terms, the same measure for `CC(CCc1ccc(O)cc1)NCCc1ccc(O)c(O)c1` (stereo not given): 26.4 µM (active); for `Cc1cn([C@H]2C[C@H](N=[N+]=[N-])[C@@H](CO)O2)c(=O)[nH]c1=O`: “inactive”.
The same measure, in the same setting: the same measure for `CCOC(=O)C(C)(C)Oc1ccc(Cl)cc1`: “inactive”; for `NC12CC3CC(CC(C3)C1)C2`: 16.6 µM (active); for `Clc1ccc(C(c2ccccc2Cl)C(Cl)Cl)cc1` (stereo not given): 18.7 µM (active).
On to `CN(C)C(=N)N=C(N)N`, for which the Potency result was “inactive”.
As for `C[C@](N)(Cc1ccc(O)c(O)c1)C(=O)O`, the Potency was 7.43 µM (active).
Turning to `CN1CCC(=C2c3ccccc3CC(=O)c3sccc32)CC1`, the Potency entry is “inactive”.
`COc1ccc(C2CNC(=O)C2)cc1OC1CCCC1` (stereo not given): the Potency result is “inactive”.
In the case of `CC(C)(Oc1ccc(C2CC2(Cl)Cl)cc1)C(=O)O` (stereo not given), the Potency entry was “inactive”.
As for `COc1ccc2[nH]cc(CCNC(C)=O)c2c1`, the Potency entry was “inactive”.
For `CC(=O)OCC(CCn1cnc2cnc(N)nc21)COC(C)=O`, the Potency entry was “inactive”.
As for `NCCc1cnc[nH]1`, the Potency entry is “inactive”.
Take `O=C1N(c2ccccc2)c2ccccc2C1(Cc1ccncc1)Cc1ccncc1`: the Potency result was “inactive”.
Turning to `COc1nc(C)nc(Cl)c1NC1=NCCN1`, the Potency result was “inactive”.

Another test can be described thus: Quantitative High-Throughput drug screen in 47 multiple myeloma cell lines against the NCATS MIPE library collection: KMS28BM_JCRB cell viability assay (AID 1919874). Note: nearly all actives have a fitted effect of over 35% in size. Note: potency is the fitted concentration of half-maximal effect. The conditions noted are these: CellTiter-Glo ATP, 48 h; series mostly up to 45.8 µM. The method, boiled down: as §1
As for `O=C1Cc2cc(CCN3CCN(c4nsc5ccccc45)CC3)c(Cl)cc2N1`, the Potency was 23.5 µM (active).
For the compound `Cc1ccc(C(=O)Nc2ccc(S(=O)(=O)O)c3cc(S(=O)(=O)O)cc(S(=O)(=O)O)c23)cc1NC(=O)c1cccc(NC(=O)Nc2cccc(C(=O)Nc3cc(C(=O)Nc4ccc(S(=O)(=O)O)c5cc(S(=O)(=O)O)cc(S(=O)(=O)O)c45)ccc3C)c2)c1`, the Potency entry is “inactive”.
Turning to `CCC1(C)CC(=O)NC1=O` (stereo not given), the Potency result was “inactive”.
As for `Nc1ccn([C@H]2CC[C@@H](CO)O2)c(=O)n1`, the Potency entry is “inactive”.
As for `CN(CCOc1ccc(NS(C)(=O)=O)cc1)CCc1ccc(NS(C)(=O)=O)cc1`, the Potency entry was “inactive”.
For the compound `CC(COc1ccccc1)N(CCCl)Cc1ccccc1` (stereo not given), the Potency was 18.7 µM (active).
The same measure, in the same setting: the entry for `Cn1c(=O)c2[nH]cnc2n(C)c1=O` is “inactive”; for `COc1ccccc1N1CCN(CC(O)COc2cccc3ccccc23)CC1` (stereo not given) it is 13.2 µM (active).
Same read-out and setting: the same measure for `CC(CCc1ccc(O)cc1)NCCc1ccc(O)c(O)c1` (stereo not given): 26.4 µM (active); for `CC1COc2c(N3CCN(C)CC3)c(F)cc3c(=O)c(C(=O)O)cn1c23` (stereo not given): “inactive”.
Same read-out and setting: the same measure for `Cc1cn([C@H]2C[C@H](N=[N+]=[N-])[C@@H](CO)O2)c(=O)[nH]c1=O`: “inactive”; for `CN1CCN(C2=Nc3cc(Cl)ccc3Nc3ccccc32)CC1`: “inactive”; for `CCOC(=O)C(C)(C)Oc1ccc(Cl)cc1`: “inactive”.
On to `Clc1ccc(C(c2ccccc2Cl)C(Cl)Cl)cc1` (stereo not given), for which the Potency is 16.6 µM (active).
As to `CN(C)C(=N)N=C(N)N`, the Potency result is “inactive”.
The same measure, in the same setting: the entry for `C[C@](N)(Cc1ccc(O)c(O)c1)C(=O)O` is “inactive”.
As to `COc1ccc(C2CNC(=O)C2)cc1OC1CCCC1` (stereo not given), the Potency entry was “inactive”.
As for `CC(C)(Oc1ccc(C2CC2(Cl)Cl)cc1)C(=O)O` (stereo not given), the Potency entry is “inactive”.
Consider `CC(=O)OCC(CCn1cnc2cnc(N)nc21)COC(C)=O`, for which the Potency entry was “inactive”.
Take `NCCc1cnc[nH]1`: the Potency result was “inactive”.
On the same count and under the same terms, the same measure for `COc1nc(C)nc(Cl)c1NC1=NCCN1`: “inactive”.
